# Measurements: the supplement of paper PMC4466140
# Molecular target: CaNbp2
# Assay: SPOT peptide array binding signal intensity (averaged, normalized) (arbitrary units (background-subtracted, floor 0; scale differs between SH3 domains)); higher = stronger binding of the SH3 domain to the peptide
# Outline: (§1)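 Binding signal refers to normalized, background-subtracted spot intensity averaged over replicates, expressed in arbitrary units that differ between domains. GST-fused SH3 domains from four yeast species were incubated at 10 μg/ml overnight at 4°C on cellulose membranes of synthetic 15-mer peptides with cysteines replaced by serines. Bound protein was detected with anti-GST antibody, an HRP anti-mouse secondary and luminol, and quantified with Genespotter.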
row,Binder,SPOT peptide array binding signal intensity
1,QGYPRQPQRPQRYHP,≤ 0
2,PSRRAPLQLPQLVNK,324

# Molecular target: CaRvs167
# Assay: as above
# Outline: as §1
row,Binder,SPOT peptide array binding signal intensity
1,QGYPRQPQRPQRYHP,2.5
2,PSRRAPLQLPQLVNK,6

# Molecular target: CaRvs167-3
# Assay: as above
# Outline: as §1
row,Binder,SPOT peptide array binding signal intensity
1,QGYPRQPQRPQRYHP,≤ 0
2,PSRRAPLQLPQLVNK,≤ 0

# Molecular target: CaSho1
# Assay: as above
# Outline: as §1
row,Binder,SPOT peptide array binding signal intensity
1,QGYPRQPQRPQRYHP,12.5
2,PSRRAPLQLPQLVNK,6

# Molecular target: CaSla1-D1-D2
# Assay: as above
# Outline: as §1
row,Binder,SPOT peptide array binding signal intensity
1,QGYPRQPQRPQRYHP,≤ 0
2,PSRRAPLQLPQLVNK,21

# Molecular target: CaSla1-D3
# Assay: as above
# Outline: as §1
row,Binder,SPOT peptide array binding signal intensity
1,QGYPRQPQRPQRYHP,≤ 0
2,PSRRAPLQLPQLVNK,≤ 0

# Molecular target: ScAbp1
# Assay: as above
# Outline: as §1
row,Binder,SPOT peptide array binding signal intensity
1,QGYPRQPQRPQRYHP,10
2,PSRRAPLQLPQLVNK,13

# Molecular target: ScBbc1
# Assay: as above
# Outline: as §1
row,Binder,SPOT peptide array binding signal intensity
1,QGYPRQPQRPQRYHP,40.2
2,PSRRAPLQLPQLVNK,11.5

# Molecular target: ScBem1-D1
# Assay: as above
# Outline: as §1
row,Binder,SPOT peptide array binding signal intensity
1,QGYPRQPQRPQRYHP,2.5
2,PSRRAPLQLPQLVNK,11

# Molecular target: ScBzz1-D1
# Assay: as above
# Outline: as §1
row,Binder,SPOT peptide array binding signal intensity
1,QGYPRQPQRPQRYHP,≤ 0
2,PSRRAPLQLPQLVNK,12

# Molecular target: ScBzz1-D2
# Assay: as above
# Outline: as §1
row,Binder,SPOT peptide array binding signal intensity
1,QGYPRQPQRPQRYHP,11
2,PSRRAPLQLPQLVNK,10

# Molecular target: ScCyk3
# Assay: as above
# Outline: as §1
row,Binder,SPOT peptide array binding signal intensity
1,QGYPRQPQRPQRYHP,≤ 0
2,PSRRAPLQLPQLVNK,≤ 0

# Molecular target: ScFus1
# Assay: as above
# Outline: as §1
row,Binder,SPOT peptide array binding signal intensity
1,QGYPRQPQRPQRYHP,≤ 0
2,PSRRAPLQLPQLVNK,≤ 0

# Molecular target: ScHof1
# Assay: as above
# Outline: as §1
row,Binder,SPOT peptide array binding signal intensity
1,QGYPRQPQRPQRYHP,0.75
2,PSRRAPLQLPQLVNK,0.5

# Molecular target: ScHse1
# Assay: as above
# Outline: as §1
row,Binder,SPOT peptide array binding signal intensity
1,QGYPRQPQRPQRYHP,≤ 0
2,PSRRAPLQLPQLVNK,35.5

# Molecular target: ScLsb1
# Assay: as above
# Outline: as §1
row,Binder,SPOT peptide array binding signal intensity
1,QGYPRQPQRPQRYHP,9.5
2,PSRRAPLQLPQLVNK,123

# Molecular target: ScLsb2
# Assay: as above
# Outline: as §1
row,Binder,SPOT peptide array binding signal intensity
1,QGYPRQPQRPQRYHP,≤ 0
2,PSRRAPLQLPQLVNK,5

# Molecular target: ScLsb3
# Assay: as above
# Outline: as §1
row,Binder,SPOT peptide array binding signal intensity
1,QGYPRQPQRPQRYHP,1040
2,PSRRAPLQLPQLVNK,86

# Molecular target: ScLsb4
# Assay: as above
# Outline: as §1
row,Binder,SPOT peptide array binding signal intensity
1,QGYPRQPQRPQRYHP,25
2,PSRRAPLQLPQLVNK,≤ 0

# Molecular target: ScMyo3
# Assay: as above
# Outline: as §1
row,Binder,SPOT peptide array binding signal intensity
1,QGYPRQPQRPQRYHP,≤ 0
2,PSRRAPLQLPQLVNK,≤ 0

# Molecular target: ScMyo5
# Assay: as above
# Outline: as §1
row,Binder,SPOT peptide array binding signal intensity
1,QGYPRQPQRPQRYHP,≤ 0
2,PSRRAPLQLPQLVNK,1.5

# Molecular target: ScNbp2
# Assay: as above
# Outline: as §1
row,Binder,SPOT peptide array binding signal intensity
1,QGYPRQPQRPQRYHP,3.5
2,PSRRAPLQLPQLVNK,17

# Molecular target: ScPex13
# Assay: as above
# Outline: as §1
row,Binder,SPOT peptide array binding signal intensity
1,QGYPRQPQRPQRYHP,29.5
2,PSRRAPLQLPQLVNK,≤ 0

# Molecular target: ScRvs167
# Assay: as above
# Outline: as §1
row,Binder,SPOT peptide array binding signal intensity
1,QGYPRQPQRPQRYHP,≤ 0
2,PSRRAPLQLPQLVNK,5.67

# Molecular target: ScSho1
# Assay: as above
# Outline: as §1
row,Binder,SPOT peptide array binding signal intensity
1,QGYPRQPQRPQRYHP,16
2,PSRRAPLQLPQLVNK,35

# Molecular target: ScSla1-D1-D2
# Assay: as above
# Outline: as §1
row,Binder,SPOT peptide array binding signal intensity
1,QGYPRQPQRPQRYHP,12
2,PSRRAPLQLPQLVNK,394

# Molecular target: ScSla1-D3
# Assay: as above
# Outline: as §1
row,Binder,SPOT peptide array binding signal intensity
1,QGYPRQPQRPQRYHP,≤ 0
2,PSRRAPLQLPQLVNK,32

# Molecular target: SpAbp1-D1
# Assay: as above
# Outline: as §1
row,Binder,SPOT peptide array binding signal intensity
1,QGYPRQPQRPQRYHP,≤ 0
2,PSRRAPLQLPQLVNK,59

# Molecular target: SpBbc1
# Assay: as above
# Outline: as §1
row,Binder,SPOT peptide array binding signal intensity
1,QGYPRQPQRPQRYHP,3.5
2,PSRRAPLQLPQLVNK,≤ 0

# Molecular target: SpBzz1-D1
# Assay: as above
# Outline: as §1
row,Binder,SPOT peptide array binding signal intensity
1,QGYPRQPQRPQRYHP,226
2,PSRRAPLQLPQLVNK,134

# Molecular target: SpBzz1-D2
# Assay: as above
# Outline: as §1
row,Binder,SPOT peptide array binding signal intensity
1,QGYPRQPQRPQRYHP,0.5
2,PSRRAPLQLPQLVNK,≤ 0

# Molecular target: SpCyk3
# Assay: as above
# Outline: as §1
row,Binder,SPOT peptide array binding signal intensity
1,QGYPRQPQRPQRYHP,≤ 0
2,PSRRAPLQLPQLVNK,≤ 0

# Molecular target: SpHof1
# Assay: as above
# Outline: as §1
row,Binder,SPOT peptide array binding signal intensity
1,QGYPRQPQRPQRYHP,5
2,PSRRAPLQLPQLVNK,7.75

# Molecular target: SpHof1-2
# Assay: as above
# Outline: as §1
row,Binder,SPOT peptide array binding signal intensity
1,QGYPRQPQRPQRYHP,≤ 0
2,PSRRAPLQLPQLVNK,1.25

# Molecular target: SpHof1-3
# Assay: as above
# Outline: as §1
row,Binder,SPOT peptide array binding signal intensity
1,QGYPRQPQRPQRYHP,0.5
2,PSRRAPLQLPQLVNK,89.8

# Molecular target: SpHse1
# Assay: as above
# Outline: as §1
row,Binder,SPOT peptide array binding signal intensity
1,QGYPRQPQRPQRYHP,2
2,PSRRAPLQLPQLVNK,≤ 0

# Molecular target: SpLsb1
# Assay: as above
# Outline: as §1
row,Binder,SPOT peptide array binding signal intensity
1,QGYPRQPQRPQRYHP,4
2,PSRRAPLQLPQLVNK,45.2

# Molecular target: SpLsb4
# Assay: as above
# Outline: as §1
row,Binder,SPOT peptide array binding signal intensity
1,QGYPRQPQRPQRYHP,1230
2,PSRRAPLQLPQLVNK,2

# Molecular target: SpMyo1
# Assay: as above
# Outline: as §1
row,Binder,SPOT peptide array binding signal intensity
1,QGYPRQPQRPQRYHP,≤ 0
2,PSRRAPLQLPQLVNK,0.5

# Molecular target: SpNbp2
# Assay: as above
# Outline: as §1
row,Binder,SPOT peptide array binding signal intensity
1,QGYPRQPQRPQRYHP,≤ 0
2,PSRRAPLQLPQLVNK,3

# Molecular target: SpPex13
# Assay: as above
# Outline: as §1
row,Binder,SPOT peptide array binding signal intensity
1,QGYPRQPQRPQRYHP,1
2,PSRRAPLQLPQLVNK,≤ 0

# Molecular target: SpRvs167
# Assay: as above
# Outline: as §1
row,Binder,SPOT peptide array binding signal intensity
1,QGYPRQPQRPQRYHP,3
2,PSRRAPLQLPQLVNK,1.67

# Molecular target: SpSla1-D1-D2
# Assay: as above
# Outline: as §1
row,Binder,SPOT peptide array binding signal intensity
1,QGYPRQPQRPQRYHP,≤ 0
2,PSRRAPLQLPQLVNK,≤ 0

# Molecular target: SpSla1-D3
# Assay: as above
# Outline: as §1
row,Binder,SPOT peptide array binding signal intensity
1,QGYPRQPQRPQRYHP,≤ 0
2,PSRRAPLQLPQLVNK,≤ 0

# Molecular target: AgAbp1
# Assay: as above
# Outline: as §1
row,Binder,SPOT peptide array binding signal intensity
1,PSRRAPLQLPQLVNK,15

# Molecular target: AgBbc1
# Assay: as above
# Outline: as §1
row,Binder,SPOT peptide array binding signal intensity
1,PSRRAPLQLPQLVNK,8.5

# Molecular target: AgBem1-D1
# Assay: as above
# Outline: as §1
row,Binder,SPOT peptide array binding signal intensity
1,PSRRAPLQLPQLVNK,26

# Molecular target: AgBzz1-D1
# Assay: as above
# Outline: as §1
row,Binder,SPOT peptide array binding signal intensity
1,PSRRAPLQLPQLVNK,13

# Molecular target: AgBzz1-D2
# Assay: as above
# Outline: as §1
row,Binder,SPOT peptide array binding signal intensity
1,PSRRAPLQLPQLVNK,35

# Molecular target: AgCyk3
# Assay: as above
# Outline: as §1
row,Binder,SPOT peptide array binding signal intensity
1,PSRRAPLQLPQLVNK,≤ 0

# Molecular target: AgFus1
# Assay: as above
# Outline: as §1
row,Binder,SPOT peptide array binding signal intensity
1,PSRRAPLQLPQLVNK,≤ 0

# Molecular target: AgHof1
# Assay: as above
# Outline: as §1
row,Binder,SPOT peptide array binding signal intensity
1,PSRRAPLQLPQLVNK,36.5

# Molecular target: AgHse1
# Assay: as above
# Outline: as §1
row,Binder,SPOT peptide array binding signal intensity
1,PSRRAPLQLPQLVNK,≤ 0

# Molecular target: AgLsb1
# Assay: as above
# Outline: as §1
row,Binder,SPOT peptide array binding signal intensity
1,PSRRAPLQLPQLVNK,214

# Molecular target: AgLsb4
# Assay: as above
# Outline: as §1
row,Binder,SPOT peptide array binding signal intensity
1,PSRRAPLQLPQLVNK,≤ 0

# Molecular target: AgMyo5
# Assay: as above
# Outline: as §1
row,Binder,SPOT peptide array binding signal intensity
1,PSRRAPLQLPQLVNK,≤ 0

# Molecular target: AgNbp2
# Assay: as above
# Outline: as §1
row,Binder,SPOT peptide array binding signal intensity
1,PSRRAPLQLPQLVNK,3

# Molecular target: AgRvs167
# Assay: as above
# Outline: as §1
row,Binder,SPOT peptide array binding signal intensity
1,PSRRAPLQLPQLVNK,≤ 0

# Molecular target: AgSho1
# Assay: as above
# Outline: as §1
row,Binder,SPOT peptide array binding signal intensity
1,PSRRAPLQLPQLVNK,≤ 0

# Molecular target: AgSla1-D1-D2
# Assay: as above
# Outline: as §1
row,Binder,SPOT peptide array binding signal intensity
1,PSRRAPLQLPQLVNK,6

# Molecular target: AgSla1-D3
# Assay: as above
# Outline: as §1
row,Binder,SPOT peptide array binding signal intensity
1,PSRRAPLQLPQLVNK,1.5

# Molecular target: CaAbp1-D1
# Assay: as above
# Outline: as §1
row,Binder,SPOT peptide array binding signal intensity
1,PSRRAPLQLPQLVNK,89.5

# Molecular target: CaAbp1-D2
# Assay: as above
# Outline: as §1
row,Binder,SPOT peptide array binding signal intensity
1,PSRRAPLQLPQLVNK,52

# Molecular target: CaBbc1
# Assay: as above
# Outline: as §1
row,Binder,SPOT peptide array binding signal intensity
1,PSRRAPLQLPQLVNK,279

# Molecular target: CaBem1-D1
# Assay: as above
# Outline: as §1
row,Binder,SPOT peptide array binding signal intensity
1,PSRRAPLQLPQLVNK,11.5

# Molecular target: CaBzz1-D1
# Assay: as above
# Outline: as §1
row,Binder,SPOT peptide array binding signal intensity
1,PSRRAPLQLPQLVNK,130

# Molecular target: CaBzz1-D2
# Assay: as above
# Outline: as §1
row,Binder,SPOT peptide array binding signal intensity
1,PSRRAPLQLPQLVNK,41.8

# Molecular target: CaCyk3
# Assay: as above
# Outline: as §1
row,Binder,SPOT peptide array binding signal intensity
1,PSRRAPLQLPQLVNK,3

# Molecular target: CaFus1
# Assay: as above
# Outline: as §1
row,Binder,SPOT peptide array binding signal intensity
1,PSRRAPLQLPQLVNK,23.5

# Molecular target: CaHof1
# Assay: as above
# Outline: as §1
row,Binder,SPOT peptide array binding signal intensity
1,PSRRAPLQLPQLVNK,≤ 0

# Molecular target: CaHse1
# Assay: as above
# Outline: as §1
row,Binder,SPOT peptide array binding signal intensity
1,PSRRAPLQLPQLVNK,≤ 0

# Molecular target: CaLsb1
# Assay: as above
# Outline: as §1
row,Binder,SPOT peptide array binding signal intensity
1,PSRRAPLQLPQLVNK,≤ 0

# Molecular target: CaLsb4
# Assay: as above
# Outline: as §1
row,Binder,SPOT peptide array binding signal intensity
1,PSRRAPLQLPQLVNK,17

# Molecular target: CaMyo5
# Assay: as above
# Outline: as §1
row,Binder,SPOT peptide array binding signal intensity
1,PSRRAPLQLPQLVNK,≤ 0
